From PubChem BioAssay (NCATS)
Results filed as inconclusive are left out. A call without a number means that no potency is given here. Activity calls are given as the source filed them. Calls follow the shape of the full dose curve; tested in HEK293 reporter line.

Experiment: qHTS for Inhibitors of the Functional Ribonucleoprotein Complex (vRNP) of Lymphocytic Choriomeningitis Arenaviruses (LCMV): Viability assay - alamar blue signal for LCMV Primary Screen (AID 1347085); also: nearly all actives have a fitted effect of over 80% in size
Conditions: alamar blue viability counter-screen, LCMV vRNP screen cells; series mostly up to 57.5 µM

| Structure (SMILES) | Potency | activity change, negative = lower viability |
| --- | --- | --- |
| O=C(NN1CCCC1)NS(=O)(=O)c1ccc(Cl)cc1 | inactive | – |
| Nc1c2c(nc3c1CCC3)CCCC2 | inactive | – |
| Cc1cccc(CN2CCN(C(c3ccccc3)c3ccc(Cl)cc3)CC2)c1 (centres undefined) | inactive | – |
| C[C@@H]1CCC[C@H](C)N1CCCC(O)(c1ccccc1)c1ccccn1 (some centres undefined) | inactive | – |
| CCCCN1CCCC1C(=O)Nc1c(C)cc(C)cc1C (centres undefined) | inactive | – |
| COc1ccccc1N1CCN(CC(O)COc2cccc3ccccc23)CC1 (centres undefined) | inactive | – |
| CCN(CC)CCOc1ccc(Cc2ccccc2)cc1 | inactive | – |
| CC(C)C(=O)Nc1cccc(C2CN3CCSC3=N2)c1 (centres undefined) | inactive | – |
| C/C=C/c1ccc(O)c(OC)c1 | inactive | – |
| COc1ccc2c(c1)c(CC(=O)O)c(C)n2C(=O)c1ccc(Cl)cc1 | inactive | – |
| CCCCNc1ccc(C(=O)OCCN(CC)CC)cc1 | inactive | – |
| O=C(O)c1cn(-c2ccc(F)cc2)c2cc(N3CCNCC3)c(F)cc2c1=O | inactive | – |
| COC(=O)[C@H]1[C@H]2C[C@@H]3c4[nH]c5cc(OC)ccc5c4CCN3C[C@H]2C[C@@H](OC(=O)COc2ccc(OC)cc2)[C@@H]1OC | inactive | – |
| O=C(COc1ccc(Cl)cc1)N1CCN(Cc2ccc3c(c2)OCO3)CC1 | inactive | – |
| Cc1ncc([N+](=O)[O-])n1C | inactive | – |
| c1ccc(CCNc2nc(-c3ccccc3)cs2)cc1 | inactive | – |
| Cc1cc(N)c2cc(NC(=O)Nc3ccc4nc(C)cc(N)c4c3)ccc2n1 | inactive | – |
| CCc1cccc2c3c([nH]c12)C(CC)(CC(=O)O)OCC3 (centres undefined) | inactive | – |
| CN(C)CCCN1c2ccccc2Sc2ccccc21 | inactive | – |
| Cc1c(F)cc2c(=O)c(C(=O)O)cn3c2c1CCC3C (centres undefined) | inactive | – |

| Structure (SMILES) | Potency | activity change, negative = lower viability |
| --- | --- | --- |
| OC1C(O)C(O)C(O)C(O)C1O (centres undefined) | inactive | – |
| C[C@@]12CCC[C@H]1[C@@H]1CC[C@H]3C[C@@H](O)CC[C@]3(C)[C@H]1CC2 | inactive | – |
| CCOC(=O)C(C#N)=C(c1ccccc1)c1ccccc1 | inactive | – |
| CCOC(=O)c1c(N)sc2c1CCN(Cc1ccccc1)C2 | inactive | – |
| Cc1cc(C(C)(C)C)cc(C)c1CC1=NCCN1 | inactive | – |
| CCN(CC)CCOC(=O)C(c1ccccc1)c1ccccc1 | inactive | – |
| Cc1cn([C@H]2C[C@H](F)[C@@H](CO)O2)c(=O)[nH]c1=O | inactive | – |
| CCOC(=O)[C@H](CCc1ccccc1)N[C@H]1CS[C@H](c2cccs2)CN(CC(=O)O)C1=O | inactive | – |
| OC(C#CCN1CCCC1)(c1ccccc1)c1ccccc1 | inactive | – |
| CCC(=O)c1ccc(O)cc1 | inactive | – |
| CN1Cc2c(N)cccc2C(c2ccccc2)C1 (centres undefined) | inactive | – |
| Nc1ccc(C(=O)N2CC3CC(CN(Cc4ccccc4)C3)C2)cc1 | inactive | – |
| Cc1ccc(Cl)c(OCC(O)CNC(C)(C)C)c1 (centres undefined) | inactive | – |
| CCCCOC(=O)CCCCCCCCC(=O)OCCCC | inactive | – |
| N#Cc1cc(NC(=O)C(=O)O)c(Cl)c(NC(=O)C(=O)O)c1 | inactive | – |
| C/C(=C(\CCOP(=O)(O)O)SC(=O)c1ccccc1)N(C=O)Cc1cnc(C)nc1N | – | -0.415% [at 5.82 µM] (inactive) |
| Cc1cccc(Nc2cc(Cl)nc(SCC(=O)O)n2)c1C | inactive | – |
| O=C1c2cccc(O)c2C(=O)c2c(O)cccc21 | inactive | – |
| C=C1C[C@H]2[C@@H]3C=C(C)C4=CC(=O)CC[C@]4(C)[C@H]3CC[C@]2(C)[C@@]1(OC(C)=O)C(C)=O | inactive | – |
